Assay results from PubChem BioAssay (NCI).
About 79,000 compounds went through this panel and 15% of them were active in at least one assay; those are over-represented in the sample as a whole. Values without a mark were called inactive. Active and inactive are the calls of the source. No stated cut-off is given here; in the data, active means growth inhibition above about 70%; inactive means the rest.

Assay: NCI Yeast Anticancer Drug Screen. Data for the cln2 rad14 strain (AID 165);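 further: 0% = growth equal to vehicle treated cultures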
Conditions: S. cerevisiae cln2 rad14 strain, active compounds read high
Method: Growth inhibition of yeast strains with defined genetic alterations is measured as a screen for potential anti-cancer activity. Selected strains with alterations in DNA damage repair or cell cycle control were exposed to compounds and growth inhibition was measured relative to vehicle treated controls. The strain used in this assay is cln2 rad14

[1] = at 5.0 µM (retest, dose inferred, filed as 0.5)
[2] = at 50.0 µM (retest, dose inferred, filed as 5.0)

SMILES	growth inhibition [1]	growth inhibition [2]	growth inhibition (at 50.0 µM)
Cc1ccc2[nH]c3c(c2c1)CCC/C3=N/N=C(N)N	22%	99% (active)	91% (active)
O=C1OC2(CCCC2)OC1c1ccccc1 (configuration not stated)	-4%	0%	72.2% (active)
Cc1cc2ccc(N)nc2[nH]c1=O	-3%	-1%	85.4% (active)
COc1ccc(C(=O)C(C(c2ccccc2)N2CCc3ccccc3C2)N2CCc3ccccc3C2)cc1 (configuration not stated)	2%	-27%	26.9%
COc1ccc2nc3cc(Cl)ccc3c(NCCCCCCNc3c4ccc(Cl)cc4nc4ccc(OC)nc34)c2n1	4%	80% (active)	91.5% (active)
CCC(C(c1ccc(Cl)cc1)c1ccc(Cl)c(Cl)c1)[N+](=O)[O-] (configuration not stated)	4%	30%	34%
O=C(O)C(O)C(O)C(O)C(O)CO.[Ag] (configuration not stated)	99% (active)	98% (active)	99.3% (active)
CN=S(=O)(OCCCCCCCCCOS(=O)(=NC)c1ccc(C)cc1)c1ccc(C)cc1 (configuration not stated)	29%	-1%	-5.85%
CCCCCCCCC1(C(=O)OCCN(CC)CC)CCCCC1	13%	100% (active)	99.8% (active)
O=P1(NCC2CCCO2)OCC2(CO1)COP(=O)(NCC1CCCO1)OC2 (configuration not stated)	99% (active)	96% (active)	98.4% (active)
COc1ccc(-c2cc(-c3ccc4c(c3)CC(C)O4)nc(N)n2)cc1 (configuration not stated)	19%	15%	86.5% (active)
CS(=O)(=O)OCCN(CCOS(C)(=O)=O)c1ccc(C=Nc2cccc(Br)c2)c(Cl)c1	-4%	-4%	-49.9%
CCCCCCCCCCCCCCCC(=O)NCC[N+](CC)(CC)Cc1ccc(C[N+](CC)(CC)CCNC(=O)CCCCCCCCCCCCCCC)cc1	99% (active)	99% (active)	99.3% (active)
Nc1ncnc2c1ncn2C1OCC(OCc2ccccc2)C(OCc2ccccc2)C1OCc1ccccc1 (configuration not stated)	6%	98% (active)	96.8% (active)
